# The supplement of paper PMC8728848
# Many of the other results were omitted from the sample, so the strongest signals are more common in it than they were.
# B1: PV12658A-bvu-496-32-496 (Bacteroides vulgatus) (protein)
# chain: DLDGAITTPAAVELALNGIYYSLPGNGFNVIFPTVSGSFKAGTMWRQEIVSAGNAVYYSERMLPTLSFSDATEWDADYAVIKNANFLETACNRMSDGEFSGNRRAEVLGEIAYLRALAYFNILVRYCEFWDMNSEYGVVMRNEAPSVSNALKARSSVADSYQYILDQLEIAIEKAPDWKKLSQASKEAAKALKARVLLYAGKYTEAVAAVNDAIDTNSPLPEANYGDVFDKFSTTKEILFARVFDQKDATNTSTRQQCYGNSPTKKQGYWGPTNEYVELVGDDPRADAIFSKVDSLMDSRSSAVAYNLKSVKKLLNDANDMPVIFSRVSELYLIKAEALYRSGASISEAYAPIRKLRERAGAEIILPANNEELETAIFNEWMLELSFENWHEWFAMIRFAGYTEKPDFTRLLALNKTLREALEKEYEKSEAQGDNYYQRIIDRRIDAIPSSEISSNLECKQNPGY
# Experiments:
# Assay in all cases: glycan array binding signal (z-score within array); higher = stronger binding
# Details in all cases: glycan notation: IUPAC condensed, linker removed
# Fuc(a1-2)Gal(b1-4)Glc6S = biological target: Fuc(a1-2)Gal(b1-4)Glc6S
# Method in brief: (§1)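 Arrays were curated from the Consortium for Functional Glycomics database, 3228 in total, and kept only where the protein sequence was available. Binding is expressed as a within-array Z-score. This score was averaged across arrays of the same protein sequence at different concentrations or buffers and across linkers, and negative values can be read as non-binding.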
# [1] = biological target: Fuc(a1-2)Gal(b1-4)GlcNAc(b1-2)Man
# Method in brief: as §1
# [2] = biological target: Fuc(a1-2)Gal(b1-4)GlcNAc(b1-2)Man(a1-3)[Fuc(a1-2)Gal(b1-4)GlcNAc(b1-2)Man(a1-6)]Man(b1-4)GlcNAc(b1-4)[Fuc(a1-6)]GlcNAc
# Method in brief: as §1
# [3] = biological target: Fuc(a1-2)[Gal(a1-3)]Gal(b1-3)GlcNAc(b1-2)Man(a1-3)[Fuc(a1-2)[Gal(a1-3)]Gal(b1-3)GlcNAc(b1-2)Man(a1-6)]Man(b1-4)GlcNAc(b1-4)GlcNAc
# Method in brief: as §1
# [4] = biological target: Fuc(a1-2)[GalNAc(a1-3)]Gal(b1-4)GlcNAc
# Method in brief: as §1
# [5] = biological target: Fuc(a1-2)[GalNAc(a1-3)]Gal(b1-4)GlcNAc(b1-3)Gal(b1-4)GlcNAc(b1-3)Gal(b1-4)GlcNAc
# Method in brief: as §1
# Gal(a1-3)Gal(b1-3)GlcNAc = biological target: Gal(a1-3)Gal(b1-3)GlcNAc
# Method in brief: as §1
# [6] = biological target: Gal(a1-3)Gal(b1-3)GlcNAc(b1-3)GalNAc
# Method in brief: as §1
# [7] = biological target: Gal(a1-3)Gal(b1-4)GlcNAc(b1-2)Man(a1-3)[Gal(a1-3)Gal(b1-4)GlcNAc(b1-2)Man(a1-6)]Man(b1-4)GlcNAc(b1-4)GlcNAc
# Method in brief: as §1
# [8] = biological target: Gal(a1-3)Gal(b1-4)[Fuc(a1-3)]GlcNAc(b1-2)Man(a1-3)[Gal(a1-3)Gal(b1-4)[Fuc(a1-3)]GlcNAc(b1-2)Man(a1-6)]Man(b1-4)GlcNAc(b1-4)GlcNAc
# Method in brief: as §1
# [9] = biological target: Gal(a1-3)[Gal(a1-4)]Gal(b1-4)GlcNAc
# Method in brief: as §1
# [10] = biological target: Gal(a1-4)Gal(b1-4)GlcNAc(b1-2)Man(a1-3)[Gal(a1-4)Gal(b1-4)GlcNAc(b1-2)Man(a1-6)]Man(b1-4)GlcNAc(b1-4)GlcNAc
# Method in brief: as §1
# Gal(b1-2)Gal = biological target: Gal(b1-2)Gal
# Method in brief: as §1
# [11] = biological target: Gal(b1-3)GalNAc(b1-4)Gal(b1-4)Glc
# Method in brief: as §1
# Gal(b1-3)GlcNAc = biological target: Gal(b1-3)GlcNAc
# Method in brief: as §1
# [12] = biological target: Gal(b1-3)GlcNAc(b1-3)Gal(b1-4)GlcNAc(b1-2)[Gal(b1-3)GlcNAc(b1-3)Gal(b1-4)GlcNAc(b1-6)]Man(a1-6)[Gal(b1-3)GlcNAc(b1-3)Gal(b1-4)GlcNAc(b1-2)Man(a1-3)]Man(b1-4)GlcNAc(b1-4)[Fuc(a1-6)]GlcNAc
# Method in brief: as §1
# [13] = biological target: Gal(b1-3)GlcNAc(b1-3)Gal(b1-4)[Fuc(a1-3)]GlcNAc
# Method in brief: as §1
# Gal(b1-4)GlcNAc = biological target: Gal(b1-4)GlcNAc
# Method in brief: as §1
# [14] = biological target: Gal(b1-4)GlcNAc(b1-3)Gal(b1-3)GlcNAc
# Method in brief: as §1
# [15] = biological target: Gal(b1-4)GlcNAc(b1-3)Gal(b1-4)Glc
# Method in brief: as §1
# [16] = biological target: Gal(b1-4)GlcNAc(b1-3)Gal(b1-4)GlcNAc(b1-3)Gal(b1-4)GlcNAc(b1-3)Gal(b1-4)GlcNAc(b1-2)Man(a1-3)[Gal(b1-4)GlcNAc(b1-3)Gal(b1-4)GlcNAc(b1-3)Gal(b1-4)GlcNAc(b1-3)Gal(b1-4)GlcNAc(b1-2)Man(a1-6)]Man(b1-4)GlcNAc(b1-4)GlcNAc
# Method in brief: as §1
# [17] = biological target: Gal(b1-4)GlcNAc(b1-3)Gal(b1-4)GlcNAc(b1-3)GalNAc
# Method in brief: as §1
# [18] = biological target: Gal(b1-4)GlcNAc(b1-3)[Gal(b1-4)GlcNAc(b1-6)]Gal(b1-4)GlcNAc
# Method in brief: as §1
# [19] = biological target: Gal(b1-4)GlcNAc(b1-6)GalNAc
# Method in brief: as §1
# [20] = biological target: GalNAc(a1-3)GalNAc(b1-3)Gal(a1-4)Gal(b1-4)GlcNAc
# Method in brief: as §1
# [21] = biological target: GalNAc(b1-3)Gal(a1-4)Gal(b1-4)GlcNAc
# Method in brief: as §1
# GalNAc(b1-4)Gal(b1-4)Glc = biological target: GalNAc(b1-4)Gal(b1-4)Glc
# Method in brief: as §1
# GalNAc6S(b1-4)GlcNAc = biological target: GalNAc6S(b1-4)GlcNAc
# Method in brief: as §1
# [22] = biological target: GlcNAc(a1-3)Gal(b1-4)GlcNAc
# Method in brief: as §1
# [23] = biological target: GlcNAc(b1-2)Gal(b1-3)GalNAc
# Method in brief: as §1
# [24] = biological target: GlcNAc(b1-3)Gal(b1-4)GlcNAc(b1-3)Gal(b1-4)GlcNAc(b1-3)Gal(b1-4)GlcNAc(b1-3)Gal(b1-4)GlcNAc(b1-2)Man(a1-3)[GlcNAc(b1-3)Gal(b1-4)GlcNAc(b1-3)Gal(b1-4)GlcNAc(b1-3)Gal(b1-4)GlcNAc(b1-3)Gal(b1-4)GlcNAc(b1-2)Man(a1-6)]Man(b1-4)GlcNAc(b1-4)GlcNAc
# Method in brief: as §1
# [25] = biological target: GlcNAc(b1-3)Gal(b1-4)GlcNAc(b1-3)Gal(b1-4)GlcNAc(b1-3)GalNAc
# Method in brief: as §1
# [26] = biological target: GlcNAc(b1-4)Gal(b1-4)GlcNAc
# Method in brief: as §1
# [27] = biological target: GlcNAc(b1-4)GlcNAc(b1-4)GlcNAc(b1-4)GlcNAc(b1-4)GlcNAc
# Method in brief: as §1
# [28] = biological target: Man(a1-3)[Man(a1-6)]Man(a1-6)[Man(a1-3)]Man(b1-4)GlcNAc(b1-4)GlcNAc
# Method in brief: as §1
# [29] = biological target: Neu5Ac(a2-3)Gal(b1-3)GalNAc
# Method in brief: as §1
# [30] = biological target: Neu5Ac(a2-3)Gal(b1-3)GlcNAc(b1-2)Man(a1-3)[GlcNAc(b1-4)][Neu5Ac(a2-3)Gal(b1-3)GlcNAc(b1-2)Man(a1-6)]Man(b1-4)GlcNAc(b1-4)GlcNAc
# Method in brief: as §1
# [31] = biological target: Neu5Ac(a2-3)Gal(b1-3)[Fuc(a1-4)]GlcNAc(b1-3)Gal(b1-3)[Fuc(a1-4)]GlcNAc
# Method in brief: as §1
# [32] = biological target: Neu5Ac(a2-3)Gal(b1-4)GlcNAc(b1-2)Man
# Method in brief: as §1
# [33] = biological target: Neu5Ac(a2-3)Gal(b1-4)GlcNAc(b1-3)Gal(b1-4)GlcNAc(b1-3)Gal(b1-4)GlcNAc(b1-2)Man(a1-3)[Neu5Ac(a2-3)Gal(b1-4)GlcNAc(b1-3)Gal(b1-4)GlcNAc(b1-3)Gal(b1-4)GlcNAc(b1-2)Man(a1-6)]GalNAc
# Method in brief: as §1
# [34] = biological target: Neu5Ac(a2-3)Gal(b1-4)GlcNAc(b1-6)GalNAc
# Method in brief: as §1
# [35] = biological target: Neu5Ac(a2-3)Gal(b1-4)GlcNAc6S
# Method in brief: as §1
# [36] = biological target: Neu5Ac(a2-3)Gal(b1-4)[Fuc(a1-3)]GlcNAc(b1-6)[Gal(b1-3)]GalNAc
# Method in brief: as §1
# [37] = biological target: Neu5Ac(a2-3)Gal(b1-4)[Fuc(a1-3)]GlcNAc(b1-6)[Neu5Ac(a2-3)Gal(b1-3)]GalNAc
# Method in brief: as §1
# [38] = biological target: Neu5Ac(a2-3)[GalNAc(b1-4)]Gal(b1-4)GlcNAc(b1-3)GalNAc
# Method in brief: as §1
# [39] = biological target: Neu5Ac(a2-6)Gal(b1-4)GlcNAc(b1-2)Man(a1-3)[GlcNAc(b1-4)][Neu5Ac(a2-6)Gal(b1-4)GlcNAc(b1-2)Man(a1-6)]Man(b1-4)GlcNAc(b1-4)GlcNAc
# Method in brief: as §1
# [40] = biological target: Neu5Ac(a2-6)Gal(b1-4)GlcNAc(b1-3)Gal(b1-4)GlcNAc(b1-2)Man(a1-3)[Neu5Ac(a2-6)Gal(b1-4)GlcNAc(b1-3)Gal(b1-4)GlcNAc(b1-2)Man(a1-6)]GalNAc
# Method in brief: as §1
# [41] = biological target: Neu5Ac(a2-6)Gal(b1-4)GlcNAc(b1-3)Gal(b1-4)GlcNAc(b1-3)GalNAc
# Method in brief: as §1
# [42] = biological target: Neu5Ac(a2-6)GalNAc(b1-4)GlcNAc
# Method in brief: as §1
# [43] = biological target: Neu5Ac(a2-8)Neu5Gc(a2-3)Gal(b1-4)GlcNAc
# Method in brief: as §1
binder,measurement,setting,value
B1,glycan array binding signal (z-score),Fuc(a1-2)Gal(b1-4)Glc6S,-0.163
same,glycan array binding signal (z-score),[1],-0.199
same,glycan array binding signal (z-score),[2],0.201
same,glycan array binding signal (z-score),[3],3.63
same,glycan array binding signal (z-score),[4],-0.36
same,glycan array binding signal (z-score),[5],0.133
same,glycan array binding signal (z-score),Gal(a1-3)Gal(b1-3)GlcNAc,3.81
same,glycan array binding signal (z-score),[6],-0.252
same,glycan array binding signal (z-score),[7],4.55
same,glycan array binding signal (z-score),[8],0.883
same,glycan array binding signal (z-score),[9],1.73
same,glycan array binding signal (z-score),[10],7.57
same,glycan array binding signal (z-score),Gal(b1-2)Gal,-0.301
same,glycan array binding signal (z-score),[11],0.963
same,glycan array binding signal (z-score),Gal(b1-3)GlcNAc,-0.316
same,glycan array binding signal (z-score),[12],6.34
same,glycan array binding signal (z-score),[13],-0.533
same,glycan array binding signal (z-score),Gal(b1-4)GlcNAc,-0.258
same,glycan array binding signal (z-score),[14],-0.494
same,glycan array binding signal (z-score),[15],-0.266
same,glycan array binding signal (z-score),[16],5.64
same,glycan array binding signal (z-score),[17],3.98
same,glycan array binding signal (z-score),[18],0.41
same,glycan array binding signal (z-score),[19],-0.393
same,glycan array binding signal (z-score),[20],-0.573
same,glycan array binding signal (z-score),[21],-0.363
same,glycan array binding signal (z-score),GalNAc(b1-4)Gal(b1-4)Glc,-0.027
same,glycan array binding signal (z-score),GalNAc6S(b1-4)GlcNAc,-0.216
same,glycan array binding signal (z-score),[22],-0.069
same,glycan array binding signal (z-score),[23],-0.342
same,glycan array binding signal (z-score),[24],0.265
same,glycan array binding signal (z-score),[25],0.161
same,glycan array binding signal (z-score),[26],-0.358
same,glycan array binding signal (z-score),[27],-0.447
same,glycan array binding signal (z-score),[28],0.012
same,glycan array binding signal (z-score),[29],-0.233
same,glycan array binding signal (z-score),[30],-0.433
same,glycan array binding signal (z-score),[31],-0.275
same,glycan array binding signal (z-score),[32],-0.265
same,glycan array binding signal (z-score),[33],7.6
same,glycan array binding signal (z-score),[34],-0.479
same,glycan array binding signal (z-score),[35],-0.525
same,glycan array binding signal (z-score),[36],4.21
same,glycan array binding signal (z-score),[37],-0.336
same,glycan array binding signal (z-score),[38],-0.198
same,glycan array binding signal (z-score),[39],-0.152
same,glycan array binding signal (z-score),[40],10.6
same,glycan array binding signal (z-score),[41],-0.476
same,glycan array binding signal (z-score),[42],-0.163
same,glycan array binding signal (z-score),[43],5.59
